The nature of assay [1]: NCI Yeast Anticancer Drug Screen. Data for the rad50 strain (AID 155).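 Note: 0% = growth of vehicle-only cultures of the same strain.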 The conditions noted are these: S. cerevisiae rad50 strain growth inhibition, hits give high values. Put shortly:
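Vehicle-treated cultures provide the reference for the growth inhibition reported for compound-exposed, repair-deficient yeast.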

Assay [2] in a line: NCI Yeast Anticancer Drug Screen. Data for the mec2-1 strain (AID 157). Particulars: S. cerevisiae mec2-1 strain, hits give high values. The procedure, abridged:
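Readout is yeast growth inhibition, normalised to vehicle-treated controls, in the mec2-1 strain exposed to compound.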

A short description of assay [3]: NCI Yeast Anticancer Drug Screen. Data for the sgs1 mgt1 strain (AID 161).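 Note: 0% = growth of cultures given vehicle only.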 The conditions noted are these: S. cerevisiae sgs1 mgt1 strain, hits give high values. Put shortly: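 Growth of a repair-deficient yeast mutant was monitored after compound treatment and expressed as inhibition relative to vehicle-treated cultures.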
Assay [4] can be described thus: NCI Yeast Anticancer Drug Screen. Data for the cln2 rad14 strain (AID 165).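 Note: 0% = growth equal to vehicle treated cultures.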 Particulars: S. cerevisiae cln2 rad14 strain, hits give high values. Put shortly:
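Relative to vehicle controls, growth inhibition of compound-treated cln2 rad14 yeast was recorded.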

Assay [5] is described as follows: NCI Yeast Anticancer Drug Screen. Data for the bub3 strain (AID 167). The conditions noted are these: S. cerevisiae bub3 mutant strain, hits give high values. Put shortly:
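Mutant yeast screening strain plus compound; vehicle-treated cultures serve as the 0% inhibition reference.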

Assay [6] is described as follows: NCI Yeast Anticancer Drug Screen. Data for the mlh1 rad18 strain (AID 175). The conditions noted are these: S. cerevisiae mlh1 rad18 strain growth inhibition, hits give high values. Put shortly: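 Test agents were incubated with a yeast strain of defined genotype (DNA damage repair defect). Inhibition of growth was derived by comparison with vehicle-exposed cultures.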

Where [7] appears, read: at 5.0 µM (retest, dose inferred, filed as 0.5).
[8] abbreviates: at 50.0 µM (retest, dose inferred, filed as 5.0).

Molecules are shown by their SMILES. This is part of a sample that, as a whole, favours compounds with a hit. Of some 79,000 tested, about 15% had one in any assay. A number with no mark means an inactive call. The source made the active and inactive calls. Cut-off read from the data, not from the text of the source: active = growth inhibition above about 70%; inactive = the rest.

For the compound `OC1(C2c3ccccc3-c3ccccc32)c2ccccc2-c2ccccc21`, the growth inhibition was 66% in assay [1] (setting [7]); 90% (active) in assay [1] (setting [8]); 94.4% (active) in assay [1] (at 50.0 µM); 38% in assay [2] (setting [7]); 94% (active) in assay [2] (setting [8]); 80.7% (active) in assay [2] (at 50.0 µM). Further, the growth inhibition in assay [3] (setting [7]) is 45%; in assay [3] (setting [8]), 94% (active); in assay [3] (at 50.0 µM), 94.3% (active); in assay [4] (setting [7]) it was 11%; in assay [4] (setting [8]), 90% (active); in assay [4] (at 50.0 µM), 52.1%. Further, the growth inhibition in assay [5] (setting [7]) was 28%; in assay [5] (setting [8]), 92% (active); in assay [5] (at 50.0 µM), 81.1% (active); in assay [6] (setting [7]) it was 84% (active); in assay [6] (setting [8]), 93% (active); in assay [6] (at 50.0 µM), 94.6% (active).
For the compound `CCC(=O)/C(=C\I)c1ccccc1`, the growth inhibition in assay [1] (setting [7]) was 26%; in assay [1] (setting [8]), 26%; in assay [1] (at 50.0 µM), 89.3% (active); in assay [2] (setting [7]), -6%; in assay [2] (setting [8]), -6%; in assay [2] (at 50.0 µM), 92.2% (active). Also, the growth inhibition in assay [3] (setting [7]) is 23%; in assay [3] (setting [8]), 23%; in assay [3] (at 50.0 µM), 86.7% (active); in assay [4] (setting [7]), 8%; in assay [4] (setting [8]) it was 8%; in assay [4] (at 50.0 µM) it was 89.9% (active). The growth inhibition in assay [5] (setting [7]) is 7%; in assay [5] (setting [8]) it was 7%; in assay [5] (at 50.0 µM), 89.5% (active); in assay [6] (setting [7]) it was 21%; in assay [6] (setting [8]), 21%; in assay [6] (at 50.0 µM), 85.5% (active).
For `CCN(CC)CCCC(Nc1c2ccc(Cl)cc2nc2ccc(OC)cc12)c1cccs1` (configuration not stated), the growth inhibition in assay [1] (setting [7]) was 91% (active); in assay [1] (setting [8]), 74% (active); in assay [1] (at 50.0 µM), 81.5% (active); in assay [2] (setting [7]), 91% (active); in assay [2] (setting [8]), 72% (active); in assay [2] (at 50.0 µM) it was 35.2%. The growth inhibition in assay [3] (setting [7]) was 92% (active); in assay [3] (setting [8]), 75% (active); in assay [3] (at 50.0 µM) it was 65.9%; in assay [4] (setting [7]), 87% (active); in assay [4] (setting [8]) it was 62%; in assay [4] (at 50.0 µM), 74.8% (active). Also, the growth inhibition was 90% (active) in assay [5] (setting [7]); 68% in assay [5] (setting [8]); 68.9% in assay [5] (at 50.0 µM); 91% (active) in assay [6] (setting [7]); 72% (active) in assay [6] (setting [8]); 62.5% in assay [6] (at 50.0 µM).
`Nc1nc2nc(I)[nH]c2c(=O)[nH]1`: the growth inhibition in assay [1] (setting [7]) is -4%; in assay [1] (setting [8]), -4%; in assay [1] (at 50.0 µM), 4.8%; in assay [2] (setting [7]), -13%; in assay [2] (setting [8]) it was -16%; in assay [2] (at 50.0 µM) it was -2.5%. Moreover, the growth inhibition in assay [3] (setting [7]) was 10%; in assay [3] (setting [8]) it was 9%; in assay [3] (at 50.0 µM) it was -5.25%; in assay [4] (setting [7]), -8%; in assay [4] (setting [8]), -4%; in assay [4] (at 50.0 µM), 30.3%. For the same compound, the growth inhibition is -7% in assay [5] (setting [7]); 3% in assay [5] (setting [8]); 31.6% in assay [5] (at 50.0 µM); -9% in assay [6] (setting [7]); -2% in assay [6] (setting [8]); 10.9% in assay [6] (at 50.0 µM).

The values are drawn from PubChem BioAssay (NCI).
